“And” between values parts separate entries of the source, which are not always exact repeats. Equal values may be shown once. The source made the active and inactive calls. How the source made its calls: active means hit-call score of the fitted dose curve at least 0.9, where 1 is the maximum; inactive means score below 0.9.
experiment: ATG_BRE_CIS: Attagene CIS-FACTORIAL HepG2 Assay for human Bone Morphogenetic Protein (BMP) Response Element (BRE) (AID 2282933); conditions: HepG2 BMP response element reporter, Attagene transcription factor profiling; actives raise or lower the signal
Method: ATG_CIS is a cell-based, multiplexed-readout assay that uses HepG2, a human liver cell line, with measurements taken at 24 hours after chemical dosing in a 24-well plate.ATG_BRE_CIS is one of 52 assay component(s) measured or calculated from the ATG_CIS assay. It is designed to make measurements of mRNA induction, a form of inducible reporter, as detected with fluorescence intensity signals by Reverse transcription polymerase chain reaction (RT-PCR) and Capillary electrophoresis technology.Data from the assay component ATG_BRE_CIS was analyzed into 1 assay endpoint. This assay endpoint, ATG_BRE_CIS, was analyzed with bidirectional fitting relative to DMSO as the negative control and baseline of activity. Using a type of inducible reporter, measures of mRNA for gain or loss-of-signal activity can be used to understand the reporter gene at the transcription factor-level as they relate to the gene SMAD1. Furthermore, this assay endpoint can be referred to as a primary readout, because this assay has produced multiple assay endpoints where this one serves a reporter gene function. To generalize the intended target to other relatable targets, this assay endpoint is annotated to the dna binding intended target family, where the subfamily is Smad protein.
Human liver HepG2 cells are transiently transfected with multiple reporter transcription units (MRTUs) in 6-well plates using FuGene 6 reagent (Roche; 3 ml FuGene/1 mg DNA). The MRTU constructs are regulated by a cis-regulating element (promoter). […] A major difference between the CIS and TRANS system is that in CIS activities of endogenous TFs are measured, whereas the TRANS assay evaluates changes in activities of exogenous, chimeric NR-Gal4 proteins. […] At the end of 24 hour incubation, total RNA was isolated using TriZol reagent (Invitrogen). The isolated RNA is then reverse-transcribed using oligo(dT) primer and Mo-MLV reverse transcriptase (Invitrogen) with DNAse I (Ambion) treatment for 30 min. The one-tenth of the produced cDNA was amplified by PCR using Taq DNA polymerase (Invitrogen) and two reporter sequence-specific primers. The PCR products were fluorescently labeled by primer extension with 6-arboxyfluorescein (6-FAM) 5'-labeled reporter sequence-specific primer (2 min at 95 C, 20 s at 68 C and 10 min at 72 C) and these products were digested with 5U of HpaI (New England Biolabs) for 2h at 37 C. The fragments were purified using Qiaquick PCR columns (Qiagen), analyzed on an ABI 3130xL genetic analyzer (Applied Biosystems) with peak positions identified by using a set of X-rhodamine (ROX)-labeled MapMarker1000 molecular weight standards (BioVentures). The raw capillary electrophoresis data was processed using Attagraph software (Attagene).

Row | Structure (SMILES) | outcome | AC50
1 | COC(=O)Nc1nc2ccccc2[nH]1 | inactive | 
2 | Nc1ccc(Cl)cc1N | inactive | 
3 | O=[N+]([O-])C(Br)(CO)CO | inactive | 
4 | COc1cc(C=O)cc2c1[C@H](COC(N)=O)[C@]1(OC(C)=O)ON2C[C@H]2[C@@H]1N2C(C)=O | inactive | 
5 | c1ccc2c(c1)-c1cccc3cccc-2c13 | inactive | 
6 | CCN(CC)CCO | inactive | 
7 | CC(C)(OOC(C)(C)c1ccccc1)c1ccccc1 |  | 48.5 µM (active)
8 | CCC12COCN1COC2 | inactive | 
9 | O=[N+]([O-])c1ccc(Oc2ccc(Cl)cc2Cl)cc1 |  | 56.4 µM (active)
10 | O=C1CCCO1 | inactive | 
11 | N#CC(Br)(Br)C(N)=O | inactive | 
12 | CCN(CC)N=O | inactive | 
13 | O=C(N[C@H](c1ccccc1)[C@@H]1CN2CCC1CC2)c1c(Cl)ccc(C(F)(F)F)c1Cl | inactive | 
14 | CC(C)(C)OOC(C)(C)CCC(C)(C)OOC(C)(C)C |  | 161 µM (active)
15 | Cc1ccc(N=C=O)cc1N=C=O | inactive | 
16 | O=C(O)C1C2CCC(O2)C1C(=O)O (stereo not given) | inactive | 
17 | Nc1ccc([N+](=O)[O-])cc1 | inactive | 
18 | CCCSC(=O)N(CCC)CCC | inactive | 
19 | CCCCCCCCn1sccc1=O |  | 11.6 µM (active)
20 | Nc1ccc(Cc2ccc(N)cc2)cc1 | inactive | 

Row | Structure (SMILES) | outcome | AC50
21 | CS(=O)(=O)NC(=O)c1cc(Oc2ccc(C(F)(F)F)cc2Cl)ccc1[N+](=O)[O-] | inactive | 
22 | Nc1ccc(N=Nc2ccccc2)cc1 |  | 59.4 µM (active)
23 | O=Cc1ccco1 | inactive | 
24 | Nc1cc(Cl)cc(C(=O)O)c1Cl | inactive | 
25 | Clc1ccc(C(c2ccc(Cl)cc2)C(Cl)(Cl)Cl)cc1 | inactive | 
26 | O=C(Nc1ccccc1)c1ccccc1I | inactive | 
27 | CCNS(=O)(=O)C(F)(F)C(F)(F)C(F)(F)C(F)(F)C(F)(F)C(F)(F)C(F)(F)C(F)(F)F |  | 33.4 µM (active) and 63.6 µM (active) and 35.3 µM (active)
28 | CCOC(=O)[C@]1(c2ccccc2)Oc2ccccc2[C@@H]1N |  | 22.5 µM (active)
29 | OCCCBr | inactive | 
30 | [Cl-].[Cl-].[Hg+2] | inactive | 
31 | Clc1ccc(C(c2ccc(Cl)cc2)C(Cl)Cl)cc1 | inactive | 
32 | O=C(Oc1ccc(Br)cc1)N1CCN2CCC1CC2 | inactive | 
33 | C1=Cc2cccc3cccc1c23 | inactive | 
34 | Cc1cc(N=Nc2ccccc2C)ccc1N |  | 33.4 µM (active)
35 | CCOc1cccc(C2(N3CCN(c4ccccc4)CC3)CCC(C)CC2)c1 (stereo not given) | inactive | 
36 | [As]#[In] | inactive | 
37 | CN(C)[C@@H]1C(=O)C(C(N)=O)=C(O)[C@@]2(O)C(=O)C3=C(O)c4c(O)cccc4[C@@](C)(O)[C@H]3C[C@@H]12 | inactive | 
38 | c1ccc2c(c1)oc1ccccc12 | inactive | 
39 | ClC1=C(Cl)C2(Cl)C3C(Cl)C=CC3C1(Cl)C2(Cl)Cl (stereo not given) | inactive | 
40 | CCCCCOC(=O)c1ccccc1C(=O)OCCCCC | inactive | 
